“And” between values parts separate entries of the source, which are not always exact repeats. Equal values may be shown once. Records with an inconclusive call do not appear. Where a structure was tested more than once in an assay, its records may differ in their call. The source made the active and inactive calls. Unless noted, the call rests on the fitted dose curve; in most records, active means well fitted curve in the direction sought with a large enough effect; inconclusive means small, poorly fitted or top-dose-only effect, or another doubt; inactive means no such curve, though single readings can be large; an effect the other way counts as inactive or inconclusive.
How the values were obtained:
Tov-21-G = experiment: Primary qHTS to identify gynecologic anti-cancer compounds using libraries of approved drugs and bioactive compounds (AID 1345084); conditions: Gynecologic cancer cell panel viability, ATPlite luminescence, 48 h; series mostly up to 57.5 µM; further: on the % scale 0 is the no-effect control and ±100 the full control effect; nearly all actives have a fitted effect of over 55% in size
Outline: (§1)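 ATP-based viability (ATPlite), 1,000 cells/well, 16 h pre-incubation, 48 h compound at 37 C, 5% CO2, 15 min RT before read.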

Tov112D = experiment: as above; conditions: Gynecologic cancer cell panel viability, ATPlite luminescence, 48 h; series mostly up to 57.5 µM
Outline: as §1

[1] = Drug repurposing screens with cells derived from glioblastoma tumor samples (AID 1345199); conditions: GBM patient neurospheres viability, ATP luminescence, 48 h; further: nearly all actives have a fitted effect of over 40% in size; further: potency means the concentration at half of the fitted maximal effect; on activity, negative = cell killing: on the % scale 0 is the no-effect control and ±100 the full control effect
Outline: (§2)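 Primary testing used CD133+ neurospheres from four GBM patients, seven concentrations, 48 h exposure and ATP-based viability; confirmation added three slower-growing patient lines.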

astro = experiment: as above; conditions: viability, ATP luminescence, 48 h; series mostly up to 45.9 µM
Outline: as §2

[2] = target: Nuclear receptor subfamily 1 group I member 2 (Rattus norvegicus) (UniProt Q9R1A7); experiment: qHTS assay for small molecule activators of the rat pregnane X receptor (rPXR) signaling pathway (AID 651751; call rule not given here; further: 0% is about no effect); conditions: rPXR reporter cells, luciferase (One-Glo), 24 h
[3] = qHTS assay for small molecule activators of the human pregnane X receptor (PXR) signaling pathway (AID 720659; call rule not given here; further: 0% is about no effect)
[4] = at 45.9 µM (top of the series), tumour line B
[5] = at 45.9 µM (top of the series), tumour line D
[6] = at 46 µM (top of the series), tumour line A
[7] = at 46.1 µM (top of the series), tumour line C
[8] = at 91.6 µM (top of the series), tumour line B
[9] = at 91.6 µM (top of the series), tumour line D
[10] = at 99.2 µM (top of the series), tumour line C

Chain of Nuclear receptor subfamily 1 group I member 2 (Rattus norvegicus) (Q9R1A7 whole entry, looked up): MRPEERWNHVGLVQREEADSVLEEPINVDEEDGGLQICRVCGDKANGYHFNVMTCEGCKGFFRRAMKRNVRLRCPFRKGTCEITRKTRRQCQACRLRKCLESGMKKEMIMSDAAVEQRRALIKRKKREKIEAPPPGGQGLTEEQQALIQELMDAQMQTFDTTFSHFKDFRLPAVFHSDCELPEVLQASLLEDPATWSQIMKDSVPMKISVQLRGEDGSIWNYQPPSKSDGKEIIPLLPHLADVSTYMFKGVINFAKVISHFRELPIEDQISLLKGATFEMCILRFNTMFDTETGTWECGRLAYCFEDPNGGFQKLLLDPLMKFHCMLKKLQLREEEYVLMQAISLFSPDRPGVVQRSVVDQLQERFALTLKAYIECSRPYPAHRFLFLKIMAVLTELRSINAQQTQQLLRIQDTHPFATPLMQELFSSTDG

c1ccc2sc(SSc3nc4ccccc4s3)nc2c1
inactive: Potency (Tov-21-G) | Potency (Tov112D) | activity, negative = cell killing [1, 4] -16.9% | activity, negative = cell killing [1, 5] -20.4% | activity, negative = cell killing [1, 6] -26.6% | activity, negative = cell killing [1, 7] -28% | Potency (astro) | max response [2] -2.5% and 11.1% | outcome [3]

CC(C(=O)O)c1ccc(C(=O)c2cccs2)cc1 (centres undefined)
inactive: Potency (Tov-21-G) | Potency (Tov112D) | activity, negative = cell killing ([1]; at 20 µM (top of the series), tumour line C) 9.23% | activity, negative = cell killing ([1]; at 21.2 µM (top of the series), tumour line B) -14.5% | activity, negative = cell killing ([1]; at 21.2 µM (top of the series), tumour line D) -0.88% | activity, negative = cell killing ([1]; at 21.3 µM (top of the series), tumour line A) -13% | Potency (astro)

CC(=O)c1ccc(OCC(=O)N2CCCCC2)cc1
inactive: Potency (Tov-21-G) | Potency (Tov112D) | activity, negative = cell killing [1, 4] -9.55% | activity, negative = cell killing [1, 5] -17.5% | activity, negative = cell killing [1, 6] -29.4% | activity, negative = cell killing [1, 7] -5.72%

CCCOC(=O)c1ccc(O)cc1
inactive: Potency (Tov-21-G) | Potency (Tov112D) | activity, negative = cell killing [1, 4] -2.89% | activity, negative = cell killing [1, 5] -17.2% | activity, negative = cell killing [1, 7] -7.69% | activity, negative = cell killing [1, 8] -21% | activity, negative = cell killing [1, 9] -29.2% | activity, negative = cell killing [1, 10] -27.8% | Potency (astro) | max response [2] -2.03% and 0.0614% and -3.63%
active: Potency ([1]; tumour line A) 35.5 µM

Nc1cc(-c2ccncc2)c[nH]c1=O
inactive: Potency (Tov-21-G) | Potency (Tov112D) | activity, negative = cell killing [1, 4] -15% | activity, negative = cell killing [1, 5] 3.16% | activity, negative = cell killing [1, 6] -22.8% | activity, negative = cell killing [1, 7] -16.3% | max response [2] -2.86% | outcome [3]

O=C(O)c1ccccc1Nc1cccc(C(F)(F)F)c1
inactive: Potency (Tov-21-G) | Potency (Tov112D) | activity, negative = cell killing [1, 4] -9.13% | activity, negative = cell killing [1, 5] -1.02% | activity, negative = cell killing [1, 6] -4.14% | activity, negative = cell killing [1, 7] -6.5% | max response [2] 1.7% | outcome [3]

C=CCCCCCCCCC(=O)O
inactive: Potency (Tov-21-G) | Potency (Tov112D) | activity, negative = cell killing [1, 4] -14.2% | activity, negative = cell killing [1, 5] -8.73% | activity, negative = cell killing [1, 6] -10.4% | activity, negative = cell killing [1, 7] 6.77% | Potency (astro) | max response [2] 0.475% | outcome [3]

CC1(C)S[C@@H]2[C@H](NC(=O)[C@H](N)c3ccc(O)cc3)C(=O)N2[C@H]1C(=O)O
inactive: Potency (Tov-21-G) | Potency (Tov112D) | activity, negative = cell killing [1, 4] 2.03% | activity, negative = cell killing [1, 5] 3.17% | activity, negative = cell killing [1, 6] -16.6% | activity, negative = cell killing [1, 7] -0.658% | Potency (astro)

N=C(N)N
inactive: Potency (Tov-21-G) | Potency (Tov112D) | activity, negative = cell killing [1, 4] -7.3% | activity, negative = cell killing [1, 5] -23.5% | activity, negative = cell killing [1, 6] -16.6% | activity, negative = cell killing [1, 7] -13.1% | Potency (astro)

COc1cc(CNC(=O)CCCC/C=C/C(C)C)ccc1O
inactive: Potency (Tov-21-G) | Potency (Tov112D) | activity, negative = cell killing [1, 4] -4.61% | activity, negative = cell killing [1, 5] -7.09% | activity, negative = cell killing [1, 7] 17.4% | max response [2] 0.324% and -3.76%
active: Potency ([1]; tumour line A) 11.2 µM

Nc1ccc(C(=O)O)c(O)c1
inactive: Potency (Tov-21-G) | Potency (Tov112D) | activity, negative = cell killing [1, 4] -5.49% | activity, negative = cell killing [1, 5] 3.71% | activity, negative = cell killing [1, 6] -9.87% | activity, negative = cell killing [1, 7] -6.08%

CCOC(=O)c1ccccc1O
inactive: Potency (Tov-21-G) | Potency (Tov112D) | activity, negative = cell killing [1, 4] -4.37% and -22.2% | activity, negative = cell killing [1, 5] -0.79% and -11.1% | activity, negative = cell killing [1, 6] -24.1% | activity, negative = cell killing [1, 7] -28.6% and -1.56% | Potency (astro)

CC(C(=O)O)c1ccc2c(c1)[nH]c1ccc(Cl)cc12 (centres undefined)
inactive: Potency (Tov-21-G) | Potency (Tov112D) | activity, negative = cell killing [1, 4] -6.45% | activity, negative = cell killing [1, 5] -15.7% | activity, negative = cell killing [1, 6] -16.3% | activity, negative = cell killing [1, 7] -19.6% | Potency (astro)

CC(C)OC(=O)c1cc(C(=O)OC(C)C)cc([N+](=O)[O-])c1
inactive: Potency (Tov-21-G) | Potency (Tov112D) | activity, negative = cell killing ([1]; at 91.6 µM (top of the series), tumour line A) -39.8% | activity, negative = cell killing [1, 8] -8.41% | activity, negative = cell killing [1, 9] -19.6% | activity, negative = cell killing [1, 10] 10.5% | Potency (astro) | max response [2] 14.5% | outcome [3]

CCCCCCCCCCCC(=O)[O][Sn]([CH2]CCC)([CH2]CCC)[O]C(=O)CCCCCCCCCCC
inactive: Potency (Tov-21-G) | Potency (Tov112D) | activity, negative = cell killing [1, 4] -6.49% | activity, negative = cell killing [1, 5] -3.33% | activity, negative = cell killing [1, 6] -28.7% | activity, negative = cell killing [1, 7] -3.83% | Potency (astro)

Cc1ccc(O)c(-n2nc3ccccc3n2)c1
inactive: Potency (Tov-21-G) | Potency (Tov112D) | activity, negative = cell killing [1, 4] -17.2% | activity, negative = cell killing [1, 5] -17.5% | activity, negative = cell killing [1, 7] -2.87%

Cc1[nH]cnc1CN1CCc2c(c3ccccc3n2C)C1=O
inactive: Potency (Tov-21-G) | Potency (Tov112D) | activity, negative = cell killing [1, 4] -8.52% | activity, negative = cell killing [1, 5] -4.04% | activity, negative = cell killing [1, 7] -28.6% | Potency (astro)
active: Potency ([1]; tumour line A) 10 µM

COc1ccc(-c2cc(=S)ss2)cc1
inactive: Potency (Tov-21-G) | Potency (Tov112D) | activity, negative = cell killing [1, 4] -21.5% | activity, negative = cell killing [1, 5] -22.3% | activity, negative = cell killing [1, 7] -27.4%

CC1(C)S[C@@H]2[C@H](NC(=O)[C@H](NC(=O)N3CCN(S(C)(=O)=O)C3=O)c3ccccc3)C(=O)N2[C@H]1C(=O)O
inactive: Potency (Tov-21-G) | Potency (Tov112D) | activity, negative = cell killing [1, 4] -6.53% | activity, negative = cell killing [1, 5] -7.16% | activity, negative = cell killing [1, 6] -8.92% | activity, negative = cell killing [1, 7] -22.9% | Potency (astro)

Source: PubChem BioAssay (NCATS)
